Data on 34 molecules can be found in PubChem BioAssay (EPA / NIEHS).

The source made the active and inactive calls. Rule for the calls: active = hit-call score of the fitted dose curve at least 0.9, where 1 is the maximum; inactive = score below 0.9.

As a reminder, the AC50 is the concentration giving half of the maximal activity seen.

Read-out in the first assay: Interleukin-6 (IL6), IL6 (gene 3569)
The assay is described as follows: BSK_CASM3C_IL6: BioMAP Diversity Plus: CASM3C Assay for Interleukin-6 (IL6) Biomarker Activity for (AID 2283040). Particulars: primary human coronary artery smooth muscle cells; actives raise or lower the signal.
In the case of `O=C(O)C1(c2ccc3c(c2)OC[C@H](Cc2ccc(-c4ccccc4)cc2)[C@H]3O)CCCC1`, the result was inactive.
Turning to `N#Cc1cccnc1`, the outcome was inactive.
`Cc1cc(Cl)ccc1OC(C)C(=O)O` (configuration not stated): the result was inactive.
On the same count and under the same terms, with `O=C(CCl)NCO` the entry was “inactive”; with `Nc1c(Oc2ccccc2)cc(O)c2c1C(=O)c1ccccc1C2=O`, “inactive”.
Take `Oc1cc(Cl)c(Cl)cc1Cl`: the outcome was inactive.
Turning to `C[C@]12CC[C@@H](O)C[C@@H]1CC[C@@H]1[C@@H]2CC[C@]2(C)C(=O)CC[C@@H]12`, the outcome was inactive.
Turning to `CCC(C)(C#N)N=NC(C)(C#N)CC` (configuration not stated), the result was inactive.
Take `NC(=O)CCl`: the result was inactive.
Consider `CCCCN(CCCC)C(=S)[S-].CCCCN(CCCC)C(=S)[S-].[Ni+2]`, for which the result was inactive.
Regarding `CCCCOC(=O)COC(=O)c1ccccc1C(=O)OCCCC`, the result was inactive.
Take `CCCCCCCCCCCCc1cccc(S(=O)(=O)O)c1`: the result was inactive.
As for `O=C(N[C@H]1CN2CCC1CC2)c1ccc2c(c1)OCCO2`, the result was inactive.
Still for that read-out and setting: with `Clc1cccc(Cl)c1Cl` the entry was “inactive”.
Same read-out and setting: with `Cc1cccc(OP(=O)(Oc2cccc(C)c2)Oc2cccc(C)c2)c1` the entry was “inactive”.
In the case of `c1ccc2sc(SNC3CCCCC3)nc2c1`, the outcome was inactive.
In the case of `OCCCCO`, the result was inactive.
The same measure, in the same setting: with `CC(C)O.CC(C)O.OCCN(CCO)CCO.OCCN(CCO)CCO.[Ti]` the entry was “inactive”; with `Oc1c(Br)cc(Br)cc1Br`, “inactive”.
For the molecule `Clc1cccc(Cl)c1`, the result was inactive.
Regarding `CC(C)N(C(=O)CCl)c1ccccc1`, the concentration at half-maximal activity (AC50) was 32.9 µM (active).
On to `Nc1ccc(N)cc1`, for which the result was inactive.
For `Oc1cccc(-c2ccccc2)c1`, the outcome was inactive.
For `COCC(=O)N(c1c(C)cccc1C)[C@H](C)C(=O)OC`, the result was inactive.
Regarding `O=C1C=CC(=O)c2ccccc21`, the AC50 was 9.25 µM (active).
Consider `Cc1cc(Cl)ccc1N`, for which the result was inactive.
As to `O=C(Cc1ccccc1)OCCc1ccccc1`, the result was inactive.
Consider `O=c1oc2ccccc2c(O)c1C(CC(O)c1ccc(-c2ccc(Br)cc2)cc1)c1ccccc1` (configuration not stated), for which the concentration at half-maximal activity (AC50) was 25 µM (active).
Turning to `Oc1ccc(Cc2ccc(O)cc2)cc1`, the result was inactive.
Regarding `Cc1c([N+](=O)[O-])c(C)c([N+](=O)[O-])c(C(C)(C)C)c1[N+](=O)[O-]`, the result was inactive.
`CC(C)(COCC1CO1)COCC1CO1` (configuration not stated): the outcome was inactive.
On to `CCOC(=O)CC(=O)CCl`, for which the half-maximal activity concentration (AC50) is 28.8 µM (active).
As for `CCCCCCCCCCCCN(C)C`, the outcome was inactive.
With `CCOP(=S)(OCC)SCS(=O)(=O)C(C)(C)C`, the outcome was inactive.

Read-out in the next assay: Tissue plasminogen activator (tPA), PLAT (gene 5327)
The assay is described as follows: BSK_BE3C_tPA: BioMAP Diversity Plus: BE3C Assay for Tissue plasminogen activator (tPA) Biomarker Activity (AID 2283041).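 For outcome: tPA level quantified by ELISA one day after compound addition.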 The note with it: primary human bronchial epithelial cells; actives raise or lower the signal. The method in brief:
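Gain- or loss-of-signal in tPA, measured by ELISA, derived by bidirectional fitting against DMSO. Cells: human primary bronchial epithelial; read at 24 h after chemical dosing.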
Take `O=C(O)C1(c2ccc3c(c2)OC[C@H](Cc2ccc(-c4ccccc4)cc2)[C@H]3O)CCCC1`: the AC50 was 4.2 µM (active).
With `N#Cc1cccnc1`, the outcome was inactive.
Still for that read-out and setting: with `Cc1cc(Cl)ccc1OC(C)C(=O)O` (configuration not stated) the entry was “inactive”; with `O=C(CCl)NCO`, “inactive”; with `Nc1c(Oc2ccccc2)cc(O)c2c1C(=O)c1ccccc1C2=O`, “inactive”.
As for `Oc1cc(Cl)c(Cl)cc1Cl`, the AC50 is 12.9 µM (active).
For `C[C@]12CC[C@@H](O)C[C@@H]1CC[C@@H]1[C@@H]2CC[C@]2(C)C(=O)CC[C@@H]12`, the outcome was inactive.
With `CCC(C)(C#N)N=NC(C)(C#N)CC` (configuration not stated), the outcome was inactive.
Regarding `NC(=O)CCl`, the outcome was inactive.
`CCCCN(CCCC)C(=S)[S-].CCCCN(CCCC)C(=S)[S-].[Ni+2]`: the result was inactive.
Consider `CCCCOC(=O)COC(=O)c1ccccc1C(=O)OCCCC`, for which the result was inactive.
Regarding `CCCCCCCCCCCCc1cccc(S(=O)(=O)O)c1`, the concentration at half-maximal activity (AC50) was 3.92 µM (active).
With `O=C(N[C@H]1CN2CCC1CC2)c1ccc2c(c1)OCCO2`, the result was inactive.
As for `Clc1cccc(Cl)c1Cl`, the outcome was inactive.
For `Cc1cccc(OP(=O)(Oc2cccc(C)c2)Oc2cccc(C)c2)c1`, the half-maximal activity concentration (AC50) was 0.677 µM (active).
Regarding `c1ccc2sc(SNC3CCCCC3)nc2c1`, the outcome was inactive.
Take `OCCCCO`: the outcome was inactive.
Still for that read-out and setting: as for `CC(C)O.CC(C)O.OCCN(CCO)CCO.OCCN(CCO)CCO.[Ti]`, the entry is “inactive”; as for `Oc1c(Br)cc(Br)cc1Br`, “inactive”.
As to `Clc1cccc(Cl)c1`, the result was inactive.
As for `CC(C)N(C(=O)CCl)c1ccccc1`, the result was inactive.
On to `Nc1ccc(N)cc1`, for which the result was inactive.
Consider `Oc1cccc(-c2ccccc2)c1`, for which the result was inactive.
Still for that read-out and setting: with `COCC(=O)N(c1c(C)cccc1C)[C@H](C)C(=O)OC` the entry was “inactive”.
Turning to `O=C1C=CC(=O)c2ccccc21`, the AC50 was 3.27 µM (active).
Regarding `Cc1cc(Cl)ccc1N`, the result was inactive.
Regarding `O=C(Cc1ccccc1)OCCc1ccccc1`, the result was inactive.
With `O=c1oc2ccccc2c(O)c1C(CC(O)c1ccc(-c2ccc(Br)cc2)cc1)c1ccccc1` (configuration not stated), the concentration at half-maximal activity (AC50) was 0.837 µM (active).
As for `Oc1ccc(Cc2ccc(O)cc2)cc1`, the result was inactive.
Take `Cc1c([N+](=O)[O-])c(C)c([N+](=O)[O-])c(C(C)(C)C)c1[N+](=O)[O-]`: the result was inactive.
On the same count and under the same terms, as for `CC(C)(COCC1CO1)COCC1CO1` (configuration not stated), the entry is “inactive”.
For the molecule `CCOC(=O)CC(=O)CCl`, the concentration at half-maximal activity (AC50) was 3.97 µM (active).
In the case of `CCCCCCCCCCCCN(C)C`, the outcome was inactive.
With `CCOP(=S)(OCC)SCS(=O)(=O)C(C)(C)C`, the result was inactive.

Read-out in another assay: Interleukin-8 (IL8), CXCL8 (gene 3576)
Put plainly: BSK_CASM3C_IL8: BioMAP Diversity Plus: CASM3C Assay for Interleukin-8 (IL8) Biomarker Activity (AID 2283042).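 Note: IL-8 protein level quantified by ELISA.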 The note with it: primary human coronary artery smooth muscle cells; actives raise or lower the signal.
As to `O=C(O)C1(c2ccc3c(c2)OC[C@H](Cc2ccc(-c4ccccc4)cc2)[C@H]3O)CCCC1`, the result was inactive.
With `N#Cc1cccnc1`, the outcome was inactive.
For `Cc1cc(Cl)ccc1OC(C)C(=O)O` (configuration not stated), the outcome was inactive.
`O=C(CCl)NCO`: the outcome was inactive.
With `Nc1c(Oc2ccccc2)cc(O)c2c1C(=O)c1ccccc1C2=O`, the result was inactive.
As for `Oc1cc(Cl)c(Cl)cc1Cl`, the outcome was inactive.
Same read-out and setting: with `C[C@]12CC[C@@H](O)C[C@@H]1CC[C@@H]1[C@@H]2CC[C@]2(C)C(=O)CC[C@@H]12` the entry was “inactive”.
With `CCC(C)(C#N)N=NC(C)(C#N)CC` (configuration not stated), the outcome was inactive.
For the molecule `NC(=O)CCl`, the outcome was inactive.
As to `CCCCN(CCCC)C(=S)[S-].CCCCN(CCCC)C(=S)[S-].[Ni+2]`, the outcome was inactive.
In the case of `CCCCOC(=O)COC(=O)c1ccccc1C(=O)OCCCC`, the outcome was inactive.
With `CCCCCCCCCCCCc1cccc(S(=O)(=O)O)c1`, the outcome was inactive.
In the case of `O=C(N[C@H]1CN2CCC1CC2)c1ccc2c(c1)OCCO2`, the result was inactive.
On the same count and under the same terms, as for `Clc1cccc(Cl)c1Cl`, the entry is “inactive”; as for `Cc1cccc(OP(=O)(Oc2cccc(C)c2)Oc2cccc(C)c2)c1`, “inactive”; as for `c1ccc2sc(SNC3CCCCC3)nc2c1`, “inactive”.
As for `OCCCCO`, the outcome was inactive.
Consider `CC(C)O.CC(C)O.OCCN(CCO)CCO.OCCN(CCO)CCO.[Ti]`, for which the outcome was inactive.
Still for that read-out and setting: as for `Oc1c(Br)cc(Br)cc1Br`, the entry is “inactive”.
Same read-out and setting: as for `Clc1cccc(Cl)c1`, the entry is “inactive”.
On to `CC(C)N(C(=O)CCl)c1ccccc1`, for which the half-maximal activity concentration (AC50) was 27.1 µM (active).
Take `Nc1ccc(N)cc1`: the result was inactive.
Regarding `Oc1cccc(-c2ccccc2)c1`, the outcome was inactive.
For the molecule `COCC(=O)N(c1c(C)cccc1C)[C@H](C)C(=O)OC`, the outcome was inactive.
On to `O=C1C=CC(=O)c2ccccc21`, for which the concentration at half-maximal activity (AC50) was 20 µM (active).
As to `Cc1cc(Cl)ccc1N`, the outcome was inactive.
Take `O=C(Cc1ccccc1)OCCc1ccccc1`: the outcome was inactive.
On to `O=c1oc2ccccc2c(O)c1C(CC(O)c1ccc(-c2ccc(Br)cc2)cc1)c1ccccc1` (configuration not stated), for which the AC50 is 0.0413 µM (active).
For the molecule `Oc1ccc(Cc2ccc(O)cc2)cc1`, the outcome was inactive.
Turning to `Cc1c([N+](=O)[O-])c(C)c([N+](=O)[O-])c(C(C)(C)C)c1[N+](=O)[O-]`, the result was inactive.
Regarding `CC(C)(COCC1CO1)COCC1CO1` (configuration not stated), the result was inactive.
Take `CCOC(=O)CC(=O)CCl`: the result was inactive.
Turning to `CCCCCCCCCCCCN(C)C`, the outcome was inactive.
`CCOP(=S)(OCC)SCS(=O)(=O)C(C)(C)C`: the outcome was inactive.
